Only some compounds are listed: those with a hit (about 4.7% of all), similar ones and a draw of the others.
ATXN2 expr inh = reduces ATXN2 reporter expression in HEK-293 cells; HEK-293 ATXN2-luciferase reporter, luminescence, 24 h; Potency, µM (series often up to 57 µM), inactives show top-dose activity change, negative = inhibition, hits mostly inhibitors; 0.72% of 360,000 active; also: potency is read from the fitted curve at half-maximal effect; % is scaled to controls: 0 for no effect and ±100 for the full control effect; nearly all actives have a fitted effect of over 55% in size
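ATXN2-luciferase reporter cells (luciferase flanked by upstream and downstream ATXN2 gene portions) were treated 24 h at 37 °C with compounds at up to 57 uM. SteadyGlo luminescence gave expression; GF-AFC fluorescence gave viability.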
TGFb inhibitor = blocks TGF-b signaling; Potency, µM (top dose mostly 46.1 µM), inactives show at the top dose activity, negative = inhibition, most hits filed as inhibitors; HepG2 CAGA-GFP TGF-b/SMAD3 reporter, GFP fluorescence, 18 h; TGF-beta stimulated, 500 pg/mL final; 1.2% of 410,000 active; also: potency is read from the fitted curve at half-maximal effect; % is scaled to controls: 0 for no effect and ±100 for the full control effect; nearly all actives have a fitted effect of over 65% in size
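Cell-based qHTS in HEPG2 carrying a CAGA-GFP Smad reporter; compounds added before 500 pg/mL final TGF-beta, 18 h incubation at 37 degrees C, GFP fluorescence quantified per cell by imaging cytometry.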
S2 tox = viability counter-screen for ATXN expression inhibitors; S2 cells (HEK-293 line with an ATXN2-luciferase reporter) viability, CellTiter-Fluor protease fluorescence, 24 h; Potency, µM (series often up to 56.7 µM), most hits filed as cytotoxic; 0.49% of 400,000 active; AID 651635; also: potency is read from the fitted curve at half-maximal effect; nearly all actives have a fitted effect of over 40% in size
DRD3 agonist = activates the human D3 dopamine receptor. P35462. D3R DiscoveRx beta-arrestin cells, luminescence, 90 min. max activation, %. 0.58% of 410,000 active. AID 652048; in the data active = max activation above about 30%; also: 0% is about no effect
Target sequence (P35462 whole entry, looked up): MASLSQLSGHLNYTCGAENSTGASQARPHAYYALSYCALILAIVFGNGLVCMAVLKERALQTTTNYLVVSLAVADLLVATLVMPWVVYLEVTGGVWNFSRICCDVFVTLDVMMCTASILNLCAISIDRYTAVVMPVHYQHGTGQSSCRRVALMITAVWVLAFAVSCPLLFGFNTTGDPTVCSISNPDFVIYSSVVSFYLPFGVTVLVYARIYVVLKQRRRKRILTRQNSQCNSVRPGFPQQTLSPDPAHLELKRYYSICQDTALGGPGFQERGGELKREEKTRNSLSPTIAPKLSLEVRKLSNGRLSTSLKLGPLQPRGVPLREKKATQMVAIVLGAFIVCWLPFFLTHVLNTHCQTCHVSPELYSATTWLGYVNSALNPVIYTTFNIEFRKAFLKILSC
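Cells at 1500/well, incubated overnight, then treated with pinned compounds (dopamine as control) for 90 min at 37 degrees C. DiscoveRx reagent added for 30 - 60 minutes at room temperature; luminescence read.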
HepG2 viability = kills HepG2 cells in TGF-b inhibitor counter-screen; HepG2 CAGA-GFP viability, ATP luminescence, 18 h; Potency, µM (top dose mostly 46.1 µM), inactives show top-dose activity change, negative = cytotoxicity, usual class: cytotoxic; 0.76% of 410,000 active; also: potency is read from the fitted curve at half-maximal effect
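HepG2 CAGA-GFP cells (1000/well, DMEM with 1% FBS) received compound, then TGF-beta at 500 pg/mL final, and were incubated 18 hours at 37 degrees C. Viability was read by CellTiter-Glo luminescence. Media-only wells were set as complete cell-killing and DMSO as no toxicity.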
D3 antag = antagonists of human D3 dopamine receptor. P35462. D3R cells, DiscoveRx beta-arrestin luminescence, antagonist mode; active compounds read low. max response, negative = inhibition, %. 2.5% of 360,000 active. AID 652054; in the data active = max response below about -50%; inconclusive = no clear call, values can overlap the other calls; also: % is scaled to controls: 0 for no effect and ±100 for the full control effect
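Cells plated overnight at 1500 cells/well, then exposed to library compounds with dopamine controls for 90 minutes at 37 degrees C. DiscoveRx reagent added for 30–60 minutes at room temperature; luminescence read, quantitative HTS format.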
The depositor's hits bear a star; i = inactive; ? = inconclusive; / = not tested or not shown; ! = not active in a repeat; [ ] = another dose, or the depositor's remark. Unless noted, calls follow the shape of the dose curve; as a rule, active = well fitted curve in the direction sought with a large enough effect; inconclusive = small, poorly fitted or top-dose-only effect, or another doubt; inactive = no such curve, though single readings can be large; an effect the other way counts as inactive or inconclusive.

SMILES	ATXN2 expr inh	TGFb inhibitor	S2 tox	DRD3 agonist	HepG2 viability	D3 antag
COc1cc(NC(=O)CSc2nc(-c3ccco3)cc(C(F)(F)F)n2)cc(OC)c1OC	/	?	/	-3	2%	/
Cc1cc(OCC(=O)NC2CCN(Cc3ccccc3)CC2)c2c(C)c(C)c(=O)oc2c1	1%	15%	i	-17	1%	-82*
CCOc1ccccc1NC(=O)C(=O)NCCc1sc(-c2cccc(F)c2)nc1C	5%	-4%	i	7	4%	/
Cc1cc(NS(=O)(=O)c2ccc(NC(=S)NC(=O)c3cccnc3)cc2)no1	-19%	6%	i	-15	6%	-51*
O=C(Nc1sc2c(c1C(=O)O)CCCCC2)c1ccccc1	-14%	2%	i	-14	-37%	-19
CC(C)(C)n1ncc2c(=O)n(Cc3cccc(F)c3)cnc21	/	-17%	/	/	4%	/
COc1cc(C2C(C(=O)c3ccc(C)o3)=C(O)C(=O)N2c2cc(C)on2)cc(Br)c1O (stereo unspecified)	-1%	11%	i	0	-15%	-57*
O=S(=O)(c1ccc(F)cc1)c1snnc1-c1ccccc1	14µM*	?	?	8	-29%	-18
COc1cc(CNCCc2c[nH]c3ccccc23)ccc1OCc1ccccc1F	?	?	?	-18	13µM*	-56*
Cc1ccc(C)c(CN2CCC(CNC(=O)Nc3ccc(Br)cc3F)CC2)c1	20µM*!	?	?	-18	-84%	-16
O=C(Nc1ccc(CN2CCOCC2)cc1)c1ccc(Br)cc1	-22%	-13%	i	6	-2%	-2
CCOC(=O)Nc1ccc(S(=O)(=O)N2CCC(c3nc4ccccc4[nH]3)CC2)cc1	/	-17%	i	2	-23%	-12
O=S(=O)(c1ccc(Br)cc1)N1CCCN(Cc2cccc(F)c2)CC1	-23%	10%	i	-8	-6%	-10
Cc1cccc(N=C2NC(=O)/C(=C3/C(=O)N(C)c4ccccc43)S2)c1C	-12%	-21%	i	-5	-32%	-93*
Cc1ccc(NC2=NCC(=O)N2Cc2ccccc2)c(C)c1	-16%	11%	i	39*	0%	83
CCn1c2ccccc2c2cc(CNCCCN3CCOCC3)ccc21	/	?	i	-8	-39%	-100*
CC(C)CC1C(=O)N(Cc2cn(CCC3OCCCO3)nn2)CCS(=O)(=O)N1Cc1ccc(-c2ccc(F)cc2)cc1 (stereo unspecified)	0%	?	?	1	-21%	9
CCCCCCn1c(=O)n2n(c1=O)[C@@H]1CN(S(=O)(=O)c3ccc(C)cc3)C[C@]1(O)[C@@H](OC(=O)NC1CC1)C2	5%	-1%	i	5	3%	21
Cc1cccc(N2CCN(S(=O)(=O)c3cc(Cl)ccc3Cl)CC2)c1C	-5%	0%	i	65*	-7%	/
C[C@@H]1[C@H](c2ccccc2)OCCS(=O)(=O)N1Cc1cccc(C(F)(F)F)c1	/	?	/	/	-31%	/
CCOc1ccc(NC(=O)CSC(N)=O)cc1	-22%	-4%	i	-5	20%	-72*
CCOc1ccc(-c2csc(NC(=O)CSCC(=O)O)n2)c2ccccc12	-8%	5%	i	45*	-13%	85
CCOc1ccc(/C=C/c2ccc3ccccc3[n+]2C)cc1OCC	/	0%	/	/	-4%	/
O=C(Cc1cscn1)N1CCOc2ccc(CN3CCN(c4ccccn4)CC3)cc2C1	/	/	i	/	/	/
NC[C@@H]1O[C@H](O[C@H]2[C@@H](O)[C@H](O[C@@H]3[C@@H](O)[C@H](N)C[C@H](N)[C@H]3O[C@H]3O[C@H](CN)[C@@H](O)[C@H](O)[C@H]3N)O[C@@H]2CO)[C@H](N)[C@@H](O)[C@@H]1O	/	/	/	-2	/	/
SMILES	ATXN2 expr inh	TGFb inhibitor	S2 tox	DRD3 agonist	HepG2 viability	D3 antag
COc1cc(/C=C2\SC(=S)N(NC(=O)c3cccnc3)C2=O)ccc1O	/	-9%	32µM*	-1	-10%	-19
CC(C)(C)c1cc(C=O)cc(C(C)(C)C)c1O	4%	/	i	/	/	/
Cc1ccc(CSc2nnc(-c3ccccn3)n2Cc2cccs2)cc1	?	?	?	5	-4%	11
Cc1ccc(C(=O)Nc2cccc(-c3nc(CNC(=O)C4CCCCC4)c(C)o3)c2)s1	/	/	i	/	/	/
C[C@@H]1CN([C@H](C)CO)S(=O)(=O)c2ccc(C#CC3CCCC3)cc2O[C@H]1CN(C)C(=O)Cc1ccccc1	?	?	22µM*	1	16µM*	9
Cc1ccc2c(c1)-c1c(ssc1=S)C(C)(C)N2C(=O)CSc1nncn1C	-13%	-27%	i	-2	-28%	-6
N=c1nc(-c2ccccc2)n(-c2ccccc2)s1	/	-1%	/	/	-13%	/
Cc1ccsc1C=C1C(=O)c2ccccc2C1=O	-7%	?	i	-3	-11%	-56*
CSc1ccc(CCNC(=O)CCc2nnc3ccc(N4CCCCC4)nn23)cc1	-20%	?	i	-7	2.8µM*	3
Cc1cccc(C(=O)Nc2ccc(C(=O)/C=C/c3cccnc3)cc2)c1	?	1.4µM*	?	-12	-60%	-81*
N#C/C(=N\Nc1ccc(S(=O)(=O)N2CCc3ccccc32)cc1)C(N)=S	-27%[11.3 µM]	11µM*	i	3	-62%	-8
c1ccc(CCN2CCN=C2Nc2ccccc2)cc1	0%	-26%	i	-28	3%	?
C#CCn1c(C2CC(=O)N(c3ccc(OCC)cc3)C2)nc2ccccc21 (stereo unspecified)	4%	-8%	i	1	-6%	/
CCN(CC)Cc1csc(C(N)=O)c1	-1%	-1%	i	5	1%	-53*
CC(C)C1Cc2c(sc3c2c(=O)n(Cc2ccccc2)c2nncn32)CO1 (stereo unspecified)	-3%	9%	i	-12	13%	-53*
COC(=O)c1[nH]c2cc(OC)ccc2c1NC(=O)CCN1CCCCC1	-34%	26%	i	-31	14%	12
Cc1ccc(C)c(OCCN2CCOCC2)c1	4%	-5%	i	-6	-6%	-26
CC(C)Cc1ccc(S(=O)(=O)N2CCN(Cc3noc(CCC(=O)N4CCCCC4)n3)CC2)cc1	/	11µM*	/	-17	-26%	/
Cc1ccc(C)c(-c2cc(C(=O)Nc3nccs3)c3ccccc3n2)c1	-14%	-11%	i	32*	-6%	5
Cc1ccc(-c2nnc(Nc3ccc(O)cc3)c3ccccc23)cc1S(=O)(=O)N1CCN(C)CC1	?	10µM*	?	-6	-21%	/
CCOC(=O)c1c(-c2ccccc2)oc2cc(CN(C)C)c(O)c(CN(C)C)c12	14µM*	-5%	i	-5	-48%	-15
O=C(CCN1CCN(C(=O)OCc2cc(Cl)cc(Cl)c2)CC1)c1ccc2[nH]c(=O)oc2c1	6%	/	/	/	/	/

Bioassay records as filed in PubChem BioAssay.
